# Reference: PubChem BioAssay (NCI)
# Values joined by “and” are separate entries in the source; they are usually repeats but may differ in a detail not shown here. Identical values can stand only once. The panel holds about 83,000 compounds, 20% with a hit somewhere; the sample as a whole holds those more often.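 Values shown are percent growth following 48 h exposure of cells in 96-well plates to a single concentration of compound; below 10 was considered active.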 Active and inactive are the calls of the source.
# System: MDA-MB-468 breast
# Experiment: NCI-60 one-dose screen, 48 h (100 = growth as untreated, 0 = no growth, -100 = all killed)
# Details: 10 µM unless noted
row,Structure (SMILES),growth
1,C[C@@H]1CC2C3C[C@H](F)C4=CC(=O)C=C[C@]4(C)[C@@]3(F)[C@@H](O)C[C@]2(C)[C@@]1(O)C(=O)CO (stereo not given in full),102% (inactive)
2,Cc1ccc(-c2ccc(/C=C(\C#N)c3nc(-c4ccco4)cs3)o2)cc1,-45.8% (active)
3,CC(=O)Nc1ccc(C(=O)/C=C/c2ccccc2)cc1,90.8% (inactive)
4,Cc1cc(C)c2sc(=O)n(Cc3nnc(SCCC(=O)O)o3)c2n1,110% (inactive)
5,O=C(CSc1nnc(-c2ccc(Cl)cc2)n1-c1ccccc1)Nc1ccc(F)cc1,91.8% (inactive)
6,CCOC(=O)C1=C(C)NC(SCc2nnc(-c3ccc(Cl)cc3)o2)=NC1c1ccc(Cl)cc1Cl (stereo not given),88.4% (inactive)
7,O=C(c1ccc(Cl)cc1)c1ccc(Cl)cc1,97.2% (inactive)
8,Cn1cc2c(c1)-c1c(sc3nc(-c4ccc(NC(=O)Nc5cc(C(C)(C)C)on5)cc4)cn13)CC2,68.8% (inactive)
9,CCOC(=O)/C(C#N)=C1/NNC(=Nc2cccnc2)S1,95.3% (inactive)
10,O=C(NNC(=S)Nc1ccccc1)c1ccccn1,51.2% (inactive)
11,O=c1[nH]nc(-c2ccc(Cl)cc2)cc1Cc1cccc([N+](=O)[O-])c1,102% (inactive)
12,C=C1C(=O)O[C@H]2[C@H]1CC/C(COC(=O)NCc1cc3ccccc3[nH]1)=C\CC[C@@]1(C)O[C@@H]21,19.3% (inactive)
13,CCN(CC)CCOc1ccc(/C(=C(\C)Cc2ccc(OC)cc2)c2ccc(OC(=O)NCc3ccccc3)cc2)cc1,43.3% (inactive)
14,CS(=O)(=O)c1ccc(-c2nc3ccccn3c2-c2nc3ccc([N+](=O)[O-])cc3[nH]2)cc1,104% (inactive)
15,CC(Br)C(O)c1cc2c(cc1Br)OCO2 (stereo not given),108% (inactive)
16,CC(C)NC1CCC(Nc2ccnc3cc(Cl)ccc23)CC1 (stereo not given),62.3% (inactive)
17,C#CCOC(=O)Nc1ccccc1,117% (inactive)
18,N#Cc1c2c(c(N)[nH]c1=O)C(=O)NC2(O)c1ccccc1 (stereo not given),104% (inactive)
19,CCOC(=O)N1CCN(S(=O)(=O)c2oc(-c3ccc(Cl)cc3)nc2C#N)CC1,86.5% (inactive)
20,CCC(c1ccc(OC)cc1)C(CC)c1ccc(O)c(CN2CCCC2)c1 (stereo not given),-45% (active)

row,Structure (SMILES),growth
1,N#Cc1nnn(-c2ccc(S(N)(=O)=O)cc2)c1NC(=O)CCl,98.7% (inactive)
2,CCOC(=O)CC1C(COC(=O)NC)OC(n2cnc3c(NC(=O)Nc4ccccc4)ncnc32)C1O[Si](C)(C)C(C)(C)C (stereo not given),61.9% (inactive)
3,C#Cc1nc(C2=C(C)C(=N\O)/C(=N/O)C2)cs1,82.6% (inactive)
4,Cc1nc2cnc(N)c(C#Cc3cncc(C(=O)Nc4ccc(Cl)c(C(F)(F)F)c4)c3)c2nc1C,72.6% (inactive)
5,COc1ccc(/C=C/c2ccc3ccccc3n2)c(OC)c1,18.3% (inactive)
6,Nc1cccc2c(=S)c3ccccc3[nH]c12,86.1% (inactive)
7,COc1cc(-c2nc3sccn3c2-c2ccnc(NCCNS(=O)(=O)c3ccc(F)cc3)n2)ccc1F,4.24% (active)
8,COc1c(/C(C)=N/N=c2sc(C(C)=O)nn2-c2ccc(Cl)cc2)c(Oc2ccccc2)c(OC)c2occc12,106% (inactive) and 98.8% (inactive)
9,Cc1ccc(N=CNN=C(N)N)cc1,100% (inactive)
10,Cc1nn(-c2nc3ccccc3[nH]2)c2c1C(c1ccc(OCC(N)=O)cc1)CC(=O)N2 (stereo not given),108% (inactive)
11,O=C(/C=C\c1cccc([N+](=O)[O-])c1)c1ccccc1,-13.8% (active)
12,CC(C)CSc1oc(-c2ccccc2)nc1S(=O)(=O)c1ccccc1,89.4% (inactive)
13,COc1ccc(C2CC(c3ccc4ccccc4c3)=NN2c2nc(O)c(C3=c4cc(OC)ccc4=NC3=O)s2)cc1 (stereo not given),-46.5% (active)
14,CC(C)(C)c1ccc(CC(=O)Nc2sc3c(c2C(N)=O)CCC(=O)C3)cc1,-13.9% (active)
15,COc1c(O[C@@H]2OC(CO)[C@H](O)[C@H](O)C2O)cc2oc3cc(O)c(CC=C(C)C)c(O)c3c(=O)c2c1CC=C(C)C (stereo not given in full),99.8% (inactive)
16,COc1cc(-c2cc(/C=C3\C(=O)Nc4ccc(Cl)cc43)[nH]n2)cc(OC)c1OC,67.7% (inactive)
17,Cc1n(Cc2ccc3ccccc3c2)c2ccccc2[n+]1Cc1ccc2ccccc2c1,-60.8% (active)
18,Oc1ccc(CCCCCCc2ccc(O)cc2)cc1,99.5% (inactive)
19,O=C(Oc1ccc([N+](=O)[O-])cc1)c1ccc(CBr)cc1,84.9% (inactive)
20,C[C@@]1(C(=O)Nc2ccc(F)nc2)CCCN1c1nc(Nc2cc(C3CC3)[nH]n2)c2cccn2n1,13.1% (inactive)
